For 5 compounds, composite z-score and z-score results are on record in PubChem BioAssay.

The subject of assay [1] is Plasmodium falciparum Sir2 (PF13_0152, Sir2A). As to the kind of experiment: Plasmodium falciparum Sir2A binding compounds – biochemical, small-molecule microarray, 635 nm fluorescence, primary screen (AID 1098).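 Also: score merges spot fluorescence intensity with its signal-to-noise ratio.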 The conditions noted are these: fluorescence 635 nm, higher = more signal.
Assay [2] is described as follows: probe aDKK1 binding to arrayed compounds – biochemical, biotinylated probe, 635/667 nm fluorescence, primary screen (AID 1099).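 Also: score merges 667nm spot fluorescence with signal to noise across triplicate slides.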 The note with it: small-molecule microarray, higher = more signal.
Assay [3] is described as follows: probe aCHRDL2 binding to arrayed compounds – biochemical, biotinylated probe, 635/667 nm fluorescence, primary screen (AID 1100). The note with it: small-molecule microarray, higher = more signal.
The nature of assay [4]: change in splice reporter luminescence, either direction, cell-based, HEK293, spliceosome inhibition project, primary screen (AID 1101).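 Also: HEK293 cells carrying a splicing-competent luciferase reporter gene; test concentration not given here.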 The note with it: HEK293 splicing luciferase reporter, 24 h, higher = more signal, called active from +8 up or from −8 down.
In assay [5] the target is Fibroblast growth factor 10 (Homo sapiens) (UniProt O15520). As to the kind of experiment: compounds binding fibroblast growth factor 10 – biochemical, small-molecule microarray, 635 nm fluorescence, primary screen (AID 1102). The note with it: FGF10 binding, fluorescence 635 nm, higher = more signal.
The test system of assay [6] is glycogen synthase kinase-3 (GSK3A per assay name; protocol says GSK3B). As to the kind of experiment: compounds binding glycogen synthase kinase-3 – biochemical, small-molecule microarray, 635 nm fluorescence, GSK3A, primary screen (AID 1103). Also: the record names both GSK3A and GSK3B. The note with it: fluorescence 635 nm, higher = more signal.
Assay [7] addresses Epidermal growth factor receptor (Homo sapiens) (UniProt P00533). As to the kind of experiment: compounds binding epidermal growth factor receptor – biochemical, small-molecule microarray, 635 nm fluorescence, primary screen (AID 1104).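 Also: score merges 667 nm emission intensity with spot signal to noise over triplicate slides.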 The conditions noted are these: EGFR binding, higher = more signal.
The target in assay [8] is Follistatin-related protein 3 (Homo sapiens) (UniProt O95633). As to the kind of experiment: compounds binding follistatin-related protein 3 – biochemical, small-molecule microarray, 635 nm fluorescence, primary screen (AID 1105).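 Also: score merges emission near 667 nm and signal to noise per printed spot across three slides.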 The conditions noted are these: FSTL3 binding, higher = more signal.
For assay [9], the target named is Dickkopf-related protein 1 (Homo sapiens) (UniProt O94907). As to the kind of experiment: small molecules binding DKK1 protein – biochemical, small-molecule microarray, 635 nm fluorescence scan, primary screen (AID 1106).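 Also: score merges emission near 667 nm with signal to noise over three replicate slides.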 The conditions noted are these: higher = more signal.
Assay [10] has as its system Inhibin beta A chain (activin A). As to the kind of experiment: small molecules binding activin A – biochemical, small-molecule microarray, 635 nm fluorescence scan, primary screen (AID 1107).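 Also: mouse activin A protein probed at 4.33 µg/mL on printed slides; score merges bound-protein fluorescence near 667 nm with spot signal-to-noise.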 The conditions noted are these: INHBA, higher = more signal.
Assay [11] deals with Human papillomavirus type 1a protein E7 (residues 44-93). As to the kind of experiment: small molecules binding HPV E7 44-93 – biochemical, small-molecule microarray, residues 44-93, 635 nm fluorescence, primary screen (AID 1108).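 Also: E7 fragment applied at 1 µg/mL in TBST for 1 h at 4 C; score combines spot fluorescence with its signal to noise ratio.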 The conditions noted are these: fluorescence 635 nm, higher = more signal.
A short description of assay [12]: hepatitis C replication reporter changes, two-sided – Huh7 cells, luciferase reporter, HCV replication inhibitor project, primary screen (AID 1109).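 Also: huh7 hepatoma cells harbouring a luciferase neomycin HCV replicon reporter; luciferase luminescence as measure of HCV replicon replication; test concentration not given here.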 The note with it: Huh7 HCV replicon luciferase reporter, 48 h; higher = more signal. (In a reporter assay the amount or activity of a reporter protein is the signal.)
In assay [13] the target is Left-right determination factor 2 (Homo sapiens) (UniProt O00292). As to the kind of experiment: small molecules binding LEFTY2 protein – biochemical, small-molecule microarray, 635 nm fluorescence scan, primary screen (AID 1110). The conditions noted are these: higher = more signal.
Assay [14] addresses Calmodulin-1 (Homo sapiens) (UniProt P0DP23). Put plainly: small molecules binding calmodulin-1 with EGTA – biochemical, small-molecule microarray, Cy5-labelled CALM1, profiling panel (AID 1111).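 Also: labelled calmodulin applied in Tris saline Tween buffer holding calcium plus EGTA and DTT.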 The conditions noted are these: Cy5-CALM1 binding fluorescence, higher = more signal.
For assay [15] the target is unchanged. Put plainly: small molecules binding Ca-loaded calmodulin-1 – biochemical, small-molecule microarray, Cy5-labelled CALM1, plus calcium, artefact control for SMM control-protein annotation, profiling panel (AID 1112).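 Also: score merges spot fluorescence with signal to noise from triplicate slides.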 The note with it: Cy5-CALM1 binding fluorescence, higher = more signal.
A short description of assay [16]: probe aWnt5a binding to arrayed compounds – biochemical, biotinylated probe, 635/667 nm fluorescence, primary screen (AID 1113).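 Also: score merges 667 nm fluorescence intensity with signal-to-noise per printed feature.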 The conditions noted are these: small-molecule microarray, higher = more signal.
Assay [17] is described as follows: probe aShh binding to arrayed compounds – biochemical, biotinylated probe, 635/667 nm fluorescence, primary screen (AID 1114).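 Also: probe is biotin-labelled aShh protein from a stem cell growth factor screen; measures binding of labelled protein to compounds printed on the slide; score merges feature fluorescence at 667 nm with signal-to-noise.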 The note with it: small-molecule microarray, higher = more signal.
A short description of assay [18]: probe aNog binding to arrayed compounds – biochemical, biotinylated probe, 635/667 nm fluorescence, primary screen (AID 1115).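 Also: probe is biotinylated aNog protein used at 0.15 µg/mL for 1 h at 4 C; z-score combines 667 nm fluorescence of each spot with its signal to noise.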 The conditions noted are these: small-molecule microarray, higher = more signal.
The target of assay [19] is Torsin-1A-interacting protein 1 (Homo sapiens) (UniProt Q5JTV8). Put plainly: compound microarray binding of lysate hLAP1 – cell lysate, small-molecule microarray, COS7 lysate, 635/667 nm fluorescence, primary screen (AID 1116). The conditions noted are these: 635 nm fluorescence, higher = more signal.
Assay [20] has as its target Alpha-bungarotoxin (Bungarus multicinctus) (UniProt P60615). Put plainly: compounds binding labelled alpha-BTX control protein – biochemical, small-molecule microarray, Alexa647 label, 635/667 nm fluorescence, artefact control for SMM control protein annotation, profiling panel (AID 1117). The conditions noted are these: alpha-BTX-A647 binding fluorescence, higher = more signal.

SMILES strings stand for the structures. The source made the active and inactive calls.

Fibroblast growth factor 10 (Homo sapiens), sequence (O15520 whole entry, looked up): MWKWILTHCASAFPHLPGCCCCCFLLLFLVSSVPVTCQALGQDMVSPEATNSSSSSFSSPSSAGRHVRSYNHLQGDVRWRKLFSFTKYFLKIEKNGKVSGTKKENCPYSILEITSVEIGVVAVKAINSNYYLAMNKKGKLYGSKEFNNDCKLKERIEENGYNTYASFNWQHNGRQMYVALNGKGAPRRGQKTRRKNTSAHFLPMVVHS
Follistatin-related protein 3 (Homo sapiens), sequence (O95633 whole entry, looked up): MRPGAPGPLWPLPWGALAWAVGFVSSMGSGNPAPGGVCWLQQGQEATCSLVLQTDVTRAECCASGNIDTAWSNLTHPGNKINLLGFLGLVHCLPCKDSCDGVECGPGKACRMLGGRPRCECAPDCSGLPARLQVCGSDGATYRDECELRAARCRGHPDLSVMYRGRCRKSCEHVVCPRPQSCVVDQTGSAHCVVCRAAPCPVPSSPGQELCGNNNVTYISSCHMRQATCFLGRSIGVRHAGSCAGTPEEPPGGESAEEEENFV
Dickkopf-related protein 1 (Homo sapiens), sequence (O94907 whole entry, looked up): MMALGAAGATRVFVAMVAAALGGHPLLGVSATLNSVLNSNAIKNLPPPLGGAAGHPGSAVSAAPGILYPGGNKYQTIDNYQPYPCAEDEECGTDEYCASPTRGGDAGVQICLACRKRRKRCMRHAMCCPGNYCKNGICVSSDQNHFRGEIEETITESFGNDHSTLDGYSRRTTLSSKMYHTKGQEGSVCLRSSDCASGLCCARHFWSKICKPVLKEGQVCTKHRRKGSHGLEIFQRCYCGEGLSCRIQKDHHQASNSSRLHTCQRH
Left-right determination factor 2 (Homo sapiens), sequence (O00292 whole entry, looked up): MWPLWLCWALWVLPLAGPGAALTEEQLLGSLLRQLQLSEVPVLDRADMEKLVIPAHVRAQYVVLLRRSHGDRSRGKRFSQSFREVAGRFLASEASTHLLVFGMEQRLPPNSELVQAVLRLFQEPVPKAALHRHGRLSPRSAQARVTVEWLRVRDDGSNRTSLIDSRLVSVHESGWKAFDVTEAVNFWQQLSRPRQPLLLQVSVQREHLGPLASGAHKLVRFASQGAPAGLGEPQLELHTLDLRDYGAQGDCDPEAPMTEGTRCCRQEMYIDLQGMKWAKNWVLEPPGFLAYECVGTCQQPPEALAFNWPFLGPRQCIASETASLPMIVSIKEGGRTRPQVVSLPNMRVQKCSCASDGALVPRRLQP
Epidermal growth factor receptor (Homo sapiens), sequence (P00533 whole entry, looked up): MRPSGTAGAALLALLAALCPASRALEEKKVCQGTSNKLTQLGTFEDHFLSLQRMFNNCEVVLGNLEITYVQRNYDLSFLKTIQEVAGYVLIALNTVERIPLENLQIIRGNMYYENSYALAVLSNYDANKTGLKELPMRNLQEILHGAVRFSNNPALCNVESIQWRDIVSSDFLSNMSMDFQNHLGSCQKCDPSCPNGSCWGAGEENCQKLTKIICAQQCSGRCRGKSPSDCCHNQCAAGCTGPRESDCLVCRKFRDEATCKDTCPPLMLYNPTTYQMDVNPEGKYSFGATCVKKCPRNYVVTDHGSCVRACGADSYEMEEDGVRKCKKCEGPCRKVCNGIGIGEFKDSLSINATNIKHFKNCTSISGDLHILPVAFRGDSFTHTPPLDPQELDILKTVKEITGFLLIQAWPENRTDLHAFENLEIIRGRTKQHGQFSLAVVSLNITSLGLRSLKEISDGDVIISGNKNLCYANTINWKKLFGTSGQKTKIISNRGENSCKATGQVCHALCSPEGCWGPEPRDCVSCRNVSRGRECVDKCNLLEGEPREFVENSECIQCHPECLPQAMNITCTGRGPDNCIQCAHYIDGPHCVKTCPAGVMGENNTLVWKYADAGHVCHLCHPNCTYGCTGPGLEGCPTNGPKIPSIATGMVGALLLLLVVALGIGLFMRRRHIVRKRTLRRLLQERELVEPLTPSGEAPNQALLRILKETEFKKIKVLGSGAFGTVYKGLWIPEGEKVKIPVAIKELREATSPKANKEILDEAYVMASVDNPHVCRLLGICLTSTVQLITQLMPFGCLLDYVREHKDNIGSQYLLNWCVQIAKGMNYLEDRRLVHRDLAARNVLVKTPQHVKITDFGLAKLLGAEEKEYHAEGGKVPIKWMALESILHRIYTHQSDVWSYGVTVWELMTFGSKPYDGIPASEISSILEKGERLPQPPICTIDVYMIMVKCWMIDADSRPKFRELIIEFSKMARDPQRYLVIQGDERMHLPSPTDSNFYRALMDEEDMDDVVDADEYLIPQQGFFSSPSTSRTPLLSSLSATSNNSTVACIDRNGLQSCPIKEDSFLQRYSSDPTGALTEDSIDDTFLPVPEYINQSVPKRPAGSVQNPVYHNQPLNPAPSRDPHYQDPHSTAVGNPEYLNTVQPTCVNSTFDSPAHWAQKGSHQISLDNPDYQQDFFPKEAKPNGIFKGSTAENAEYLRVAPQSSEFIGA
Alpha-bungarotoxin (Bungarus multicinctus), sequence (P60615 whole entry, looked up): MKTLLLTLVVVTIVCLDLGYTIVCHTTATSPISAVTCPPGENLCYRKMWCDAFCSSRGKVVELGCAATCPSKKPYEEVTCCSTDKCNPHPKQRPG
Torsin-1A-interacting protein 1 (Homo sapiens), sequence (Q5JTV8 whole entry, looked up): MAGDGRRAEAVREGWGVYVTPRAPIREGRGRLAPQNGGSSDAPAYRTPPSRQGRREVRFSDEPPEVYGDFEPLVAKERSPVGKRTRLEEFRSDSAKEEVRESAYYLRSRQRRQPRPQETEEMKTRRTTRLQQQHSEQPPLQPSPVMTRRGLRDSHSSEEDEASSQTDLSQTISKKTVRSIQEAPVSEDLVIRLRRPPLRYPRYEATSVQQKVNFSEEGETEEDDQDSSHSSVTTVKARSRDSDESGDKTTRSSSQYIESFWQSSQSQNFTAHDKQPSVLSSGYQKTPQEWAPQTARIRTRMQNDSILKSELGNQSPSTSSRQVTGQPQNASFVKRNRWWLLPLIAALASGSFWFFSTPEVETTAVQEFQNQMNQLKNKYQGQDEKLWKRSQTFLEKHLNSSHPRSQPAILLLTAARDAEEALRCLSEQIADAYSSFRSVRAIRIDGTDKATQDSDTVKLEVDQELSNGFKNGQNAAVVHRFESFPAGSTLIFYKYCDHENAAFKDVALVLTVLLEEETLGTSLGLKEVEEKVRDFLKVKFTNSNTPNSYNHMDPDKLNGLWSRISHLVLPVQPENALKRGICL

Take `COCCOC(=O)N1C(=O)[C@@]2(c3cc(C#CCNC(N)=O)ccc31)[C@H](c1ccccc1OCCO)N1[C@H](c3ccccc3)[C@H](c3ccccc3)OC(=O)[C@H]1[C@@H]2C(=O)NC[C@H](O)c1ccccc1`: the composite z-score is 1.08 in [1]; 0.0288 in [2]; 0.352 in [3]; 1.18 in [5]; 0.618 in assay [6]; 0.134 in assay [7]. Moreover, the composite z-score stood at 1 in assay [8]; 0.117 in [9]; 0.203 in assay [10]; 1.44 in assay [11]; 0.391 in assay [13]; 1.07 in [14]. Also, the composite z-score is 0.527 in [15]; -0.0239 in assay [16]; 0.0639 in [17]; 0.385 in [18]; 0.867 in assay [19]; 2.05 in assay [20]. In addition, the results for the z-score in [4] and in assay [12] were 0.408 (inactive) and -1.1, respectively.
Turning to `CCCCO[C@H]1C[C@H]2C(Br)=C[C@@]1(CO)C(=O)[C@]21CO1`, the composite z-score in assay [1] was -0.145; in assay [2] it was -0.482; in [3], -1.04; in assay [5] it was 0.136; in assay [6] it was -0.243; in [7], 0.156. Moreover, the composite z-score in [8] is 0.184; in assay [9] it was 0.308; in [10], 0.363; in assay [11] it was -0.122; in assay [13], 0.456; in assay [14], -0.795. The composite z-score in [15] is -1.33; in assay [16], -0.146; in assay [17], -0.123; in assay [18], -0.278; in assay [19], -0.242; in assay [20], -0.755. For the same compound, the figures for the z-score in assay [4] and in assay [12] were -1.53 (inactive) and -1.46, respectively.
For `COc1ccc([Si](C)(C)[C@@H]2[C@@H](CCO)O[C@]3(C(=O)N(Cc4ccccc4)c4ccccc43)[C@H]2C)cc1`, the composite z-score in [1] was 0.183; in assay [2] it was -0.18; in assay [3] it was -0.455; in assay [5], 0.633; in assay [6] it was 0.16; in [7] it was 0.187. In addition, the composite z-score in assay [8] was 0.174; in assay [9], 0.104; in assay [10], -0.0249; in assay [11], 0.566; in assay [13], 0.224; in assay [14] it was 0.398. Besides, the composite z-score in assay [15] is 0.49; in assay [16], -0.148; in assay [17], -0.217; in assay [18], 0.202; in assay [19] it was 0.526; in [20] it was 0.124. Moreover, the z-score in [4] is -0.535 (inactive); in assay [12], -1.84.
With `O=C(NCC(F)(F)F)[C@@H]1c2ccccc2C(=O)N(Cc2ccccc2Cl)[C@H]1c1ccc(CO)cc1`, the composite z-score in [1] is 1.68; in assay [2], 0.624; in [3], -0.363; in [5], -0.85; in assay [6] it was -1.1; in assay [7], -0.728. Moreover, the composite z-score is -0.643 in assay [8]; -0.941 in assay [9]; -0.0121 in assay [10]; -0.804 in [11]; -1.44 in assay [13]; -0.483 in assay [14]. For the same compound, the composite z-score in assay [15] is -0.135; in assay [16], -0.147; in assay [17], 0.245; in assay [18], -0.0689; in assay [19], -1.19; in [20], -1.18. The z-score in assay [4] is 0.632 (inactive); in assay [12] it was -1.03.
Take `COC(=O)Cn1c(C(=O)N2CCCC2)cc2c1C[C@H]1CN(C(=O)c3ccccc3)[C@@](Cc3ccc(OC)cc3)(C(=O)OC)[C@@H]21`: the composite z-score in assay [1] stood at 0.41; in assay [2] it was 1.37; in assay [3], 1.1; in assay [5] it was 0.388; in assay [6] it was 0.203; in assay [7], 0.559. In addition, the composite z-score in assay [8] is 0.348; in assay [9] it was -0.467; in assay [10], 1.04; in assay [11] it was 1.44; in [13], -0.304; in [14], 1.55. The composite z-score in assay [15] was 0.367; in assay [16], 0.129; in [17], 0.593; in assay [18] it was 1.83; in [19], 0.478; in assay [20], 0.841. Further, the z-score was -1.76 (inactive) in assay [4] and -1.21 in [12].
